# Assay results reported in PubChem BioAssay (NCATS).
# Values joined by “and” are separate entries in the source; they are usually repeats but may differ in a detail not shown here. Equal entries are not always repeated. Inconclusive results are not listed. Entries that show only a call come without a potency. Active and inactive are the calls of the source. Unless noted, calls follow the shape of the dose curve; as a rule, active = well fitted curve in the direction sought with a large enough effect; inconclusive = small, poorly fitted or top-dose-only effect, or another doubt; inactive = no such curve, though single readings can be large; an effect the other way counts as inactive or inconclusive.
# Legend:
# [1] = target: Ubiquitin carboxyl-terminal hydrolase 1 (Homo sapiens) (UniProt O94782); test: Inhibitors of USP1/UAF1: Pilot qHTS (AID 504865); also: nearly all actives have a fitted effect of over 35% in size; also: potency is read from the fitted curve at half-maximal effect
# Chain of Ubiquitin carboxyl-terminal hydrolase 1 (Homo sapiens) (O94782 whole entry, looked up): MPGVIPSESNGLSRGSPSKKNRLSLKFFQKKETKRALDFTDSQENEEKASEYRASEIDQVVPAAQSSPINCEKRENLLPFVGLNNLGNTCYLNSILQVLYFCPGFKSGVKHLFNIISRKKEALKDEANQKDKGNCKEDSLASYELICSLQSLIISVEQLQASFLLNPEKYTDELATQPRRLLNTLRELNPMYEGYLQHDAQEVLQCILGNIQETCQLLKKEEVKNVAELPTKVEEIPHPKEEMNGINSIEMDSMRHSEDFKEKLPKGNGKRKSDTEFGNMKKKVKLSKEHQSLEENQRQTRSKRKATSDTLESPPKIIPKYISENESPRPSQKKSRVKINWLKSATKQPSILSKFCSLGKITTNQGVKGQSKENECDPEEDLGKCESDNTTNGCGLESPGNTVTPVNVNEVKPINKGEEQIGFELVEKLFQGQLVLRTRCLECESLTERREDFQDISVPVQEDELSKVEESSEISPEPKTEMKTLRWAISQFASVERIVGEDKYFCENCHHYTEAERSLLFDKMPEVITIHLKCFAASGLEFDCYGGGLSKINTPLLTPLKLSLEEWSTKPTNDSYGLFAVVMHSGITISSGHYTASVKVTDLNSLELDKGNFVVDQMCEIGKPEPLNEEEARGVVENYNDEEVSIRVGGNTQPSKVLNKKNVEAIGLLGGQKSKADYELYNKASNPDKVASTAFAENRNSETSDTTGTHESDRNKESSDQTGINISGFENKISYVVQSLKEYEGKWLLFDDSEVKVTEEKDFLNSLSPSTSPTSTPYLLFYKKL
# Summary of the method: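 Kinetic fluorescence assay: 1nM USP1/UAF1, 15 min compound preincubation, then 150nM Ub-Rho; 480/540 nm.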
# [2] = target: Phosphoglycerate kinase, glycosomal (Trypanosoma brucei brucei) (UniProt P07378); test: qHTS Validation Assay to Find Inhibitors of Phosphoglycerate Kinase (AID 504547)
# Chain of Phosphoglycerate kinase, glycosomal (Trypanosoma brucei brucei) (P07378 whole entry, looked up): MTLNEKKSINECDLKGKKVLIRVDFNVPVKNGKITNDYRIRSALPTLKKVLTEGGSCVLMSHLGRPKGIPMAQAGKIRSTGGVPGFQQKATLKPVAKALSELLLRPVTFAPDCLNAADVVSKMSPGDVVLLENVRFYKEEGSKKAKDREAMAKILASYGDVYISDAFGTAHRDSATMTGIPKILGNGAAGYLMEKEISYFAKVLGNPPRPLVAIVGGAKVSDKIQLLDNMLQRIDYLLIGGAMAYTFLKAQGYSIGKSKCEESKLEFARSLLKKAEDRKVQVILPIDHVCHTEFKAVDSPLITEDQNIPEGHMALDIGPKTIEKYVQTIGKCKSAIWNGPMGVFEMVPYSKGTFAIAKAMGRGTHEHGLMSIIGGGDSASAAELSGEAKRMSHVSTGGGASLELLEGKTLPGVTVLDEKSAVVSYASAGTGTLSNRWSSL
# Summary of the method: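 PGK activity was coupled to GAPDH (100nM final), which generates the unstable substrate 1,3-bisphosphoglycerate in-well. Reactions ran 60 minutes at room temperature in 100mM TEA pH 7.6, 5mM MgCl2, 0.01% Tween-20, then Kinase-Glo Plus luminescence was read.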
# [3] = target: phosphoglycerate mutase (Leishmania major) (UniProt Q4Q090); test: qHTS Validation Assay to Find Inhibitors of Phosphoglycerate Mutase (AID 504548); also: series mostly up to about 58 µM
# Chain of phosphoglycerate mutase (Leishmania major) (Q4Q090 1-553): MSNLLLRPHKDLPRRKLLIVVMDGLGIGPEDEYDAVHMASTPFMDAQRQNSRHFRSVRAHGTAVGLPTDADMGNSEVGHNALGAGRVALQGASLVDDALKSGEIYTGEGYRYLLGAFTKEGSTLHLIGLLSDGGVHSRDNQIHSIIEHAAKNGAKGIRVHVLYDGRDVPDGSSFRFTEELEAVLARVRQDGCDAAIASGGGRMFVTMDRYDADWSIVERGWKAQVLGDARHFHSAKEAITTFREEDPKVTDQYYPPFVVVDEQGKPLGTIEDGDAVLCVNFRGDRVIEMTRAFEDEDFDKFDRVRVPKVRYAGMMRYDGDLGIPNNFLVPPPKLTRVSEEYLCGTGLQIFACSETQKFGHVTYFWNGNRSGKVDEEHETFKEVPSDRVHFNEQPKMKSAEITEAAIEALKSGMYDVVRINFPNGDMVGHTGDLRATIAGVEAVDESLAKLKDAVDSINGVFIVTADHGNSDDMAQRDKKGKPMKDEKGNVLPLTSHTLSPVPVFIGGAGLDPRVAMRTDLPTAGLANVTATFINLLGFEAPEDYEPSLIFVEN
# Summary of the method: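 Lm PGAM 1.25nM final; 100 mM TEA pH 7.6, 5 mM MgCl2, 0.01% Tween-20; 45 min RT; Kinase-GloPlus, 10 min; end-point luminescence. Enzyme-free wells as negative controls.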
# [4] = target: DNA dC->dU-editing enzyme APOBEC-3G (Homo sapiens) (UniProt Q9HC16); test: qHTS for inhibitors of Vif-A3G interactions: Validation (AID 588379)
# Chain of DNA dC->dU-editing enzyme APOBEC-3G (Homo sapiens) (Q9HC16 whole entry, looked up): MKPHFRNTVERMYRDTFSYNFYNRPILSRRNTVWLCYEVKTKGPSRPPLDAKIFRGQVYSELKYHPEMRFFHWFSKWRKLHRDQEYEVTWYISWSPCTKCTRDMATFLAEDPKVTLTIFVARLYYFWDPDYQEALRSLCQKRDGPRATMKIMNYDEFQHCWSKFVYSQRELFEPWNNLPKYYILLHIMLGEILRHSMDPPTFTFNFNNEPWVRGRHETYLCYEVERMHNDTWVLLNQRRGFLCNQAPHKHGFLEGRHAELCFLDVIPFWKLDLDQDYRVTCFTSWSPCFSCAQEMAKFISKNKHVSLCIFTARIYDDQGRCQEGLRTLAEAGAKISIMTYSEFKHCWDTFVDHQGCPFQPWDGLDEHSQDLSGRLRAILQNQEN
# Summary of the method: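 HeLa cells stably expressing Vif and A3G-eYFP, 700 cells/well, incubated overnight at 37 deg C, then exposed to compound overnight at 37 deg C. Inhibition of Vif-mediated degradation read as increased yellow fluorescence (Ex 488/Em 500-530) by laser-scanning cytometry.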
# [5] = target: Estrogen receptor (Homo sapiens) (UniProt P03372); test: qHTS assay for small molecule antagonists of estrogen receptor alpha signaling (AID 588513; active = well fitted curve in the direction sought with a large enough effect in the signal ratio, with a control signal flat, not every such curve was filed as active; the % refers to the signal ratio)
# Chain of Estrogen receptor (Homo sapiens) (P03372 whole entry, looked up): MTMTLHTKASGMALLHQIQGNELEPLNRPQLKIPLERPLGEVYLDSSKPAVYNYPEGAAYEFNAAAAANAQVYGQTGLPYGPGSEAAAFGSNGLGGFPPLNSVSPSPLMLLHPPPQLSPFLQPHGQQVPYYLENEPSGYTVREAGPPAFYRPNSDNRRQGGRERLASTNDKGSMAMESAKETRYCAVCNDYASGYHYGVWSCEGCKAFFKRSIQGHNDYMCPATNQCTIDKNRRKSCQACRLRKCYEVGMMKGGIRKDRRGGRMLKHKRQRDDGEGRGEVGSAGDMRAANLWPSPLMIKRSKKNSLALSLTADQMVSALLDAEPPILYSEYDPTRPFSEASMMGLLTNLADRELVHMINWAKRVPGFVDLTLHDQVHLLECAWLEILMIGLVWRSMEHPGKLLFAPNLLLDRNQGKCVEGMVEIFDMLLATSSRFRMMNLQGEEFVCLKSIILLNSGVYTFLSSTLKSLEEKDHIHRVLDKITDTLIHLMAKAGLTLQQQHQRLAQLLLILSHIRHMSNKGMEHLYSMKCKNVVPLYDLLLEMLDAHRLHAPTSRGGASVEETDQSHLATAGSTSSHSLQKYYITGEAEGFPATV
# Summary of the method: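 Cells were plated at 5000/well and incubated 4 h at 37 C. Compounds were added as 1:2 dilution series, duplicates. 17-beta-estradiol (0.5nM final) was added for 18 h before CCF4 detection.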
# [6] = target: Glucocorticoid receptor (Homo sapiens) (UniProt P04150); test: qHTS assay for small molecule agonists of glucocorticoid receptor signaling (AID 588532; active = well fitted curve in the direction sought with a large enough effect in the signal ratio, with a control signal flat; the % refers to the signal ratio); details: HeLa MMTV-bla, beta-lactamase ratio, agonist, 18 h; stronger effect = higher value; percent of dexamethasone control, DMSO zero
# Chain of Glucocorticoid receptor (Homo sapiens) (P04150 whole entry, looked up): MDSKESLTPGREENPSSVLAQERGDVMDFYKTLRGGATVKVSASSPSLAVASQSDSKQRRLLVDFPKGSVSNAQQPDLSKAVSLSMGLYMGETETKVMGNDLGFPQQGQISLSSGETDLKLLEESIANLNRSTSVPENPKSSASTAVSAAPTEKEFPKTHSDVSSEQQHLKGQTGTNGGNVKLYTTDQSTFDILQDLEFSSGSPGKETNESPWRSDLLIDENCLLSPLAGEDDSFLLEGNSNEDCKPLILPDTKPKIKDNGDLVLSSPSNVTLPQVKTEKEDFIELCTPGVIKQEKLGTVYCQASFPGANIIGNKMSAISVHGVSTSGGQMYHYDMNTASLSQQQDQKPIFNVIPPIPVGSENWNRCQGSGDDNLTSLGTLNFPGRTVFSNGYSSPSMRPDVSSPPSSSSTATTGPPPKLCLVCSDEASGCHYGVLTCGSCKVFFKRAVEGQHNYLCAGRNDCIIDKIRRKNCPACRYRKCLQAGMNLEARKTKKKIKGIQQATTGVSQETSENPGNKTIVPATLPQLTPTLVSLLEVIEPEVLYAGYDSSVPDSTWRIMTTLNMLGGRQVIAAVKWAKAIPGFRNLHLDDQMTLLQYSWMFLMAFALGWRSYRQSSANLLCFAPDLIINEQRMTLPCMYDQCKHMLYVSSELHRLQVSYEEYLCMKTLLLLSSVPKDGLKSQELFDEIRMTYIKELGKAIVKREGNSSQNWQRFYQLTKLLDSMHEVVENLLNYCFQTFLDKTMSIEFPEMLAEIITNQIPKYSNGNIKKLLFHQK
# Summary of the method: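 Cells were plated and rested 3-5 h at 37 C, compounds were added in titration and incubated 18 h, then CCF4 substrate was loaded for 2 h at RT before reading blue/green fluorescence. EC50 came from Hill-equation fitting.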
# [7] = target: Vitamin D3 receptor (Homo sapiens) (UniProt P11473); test: qHTS assay for small molecule agonists of vitamin D receptor signaling (AID 588543; calls by dose curve)
# Chain of Vitamin D3 receptor (Homo sapiens) (P11473 whole entry, looked up): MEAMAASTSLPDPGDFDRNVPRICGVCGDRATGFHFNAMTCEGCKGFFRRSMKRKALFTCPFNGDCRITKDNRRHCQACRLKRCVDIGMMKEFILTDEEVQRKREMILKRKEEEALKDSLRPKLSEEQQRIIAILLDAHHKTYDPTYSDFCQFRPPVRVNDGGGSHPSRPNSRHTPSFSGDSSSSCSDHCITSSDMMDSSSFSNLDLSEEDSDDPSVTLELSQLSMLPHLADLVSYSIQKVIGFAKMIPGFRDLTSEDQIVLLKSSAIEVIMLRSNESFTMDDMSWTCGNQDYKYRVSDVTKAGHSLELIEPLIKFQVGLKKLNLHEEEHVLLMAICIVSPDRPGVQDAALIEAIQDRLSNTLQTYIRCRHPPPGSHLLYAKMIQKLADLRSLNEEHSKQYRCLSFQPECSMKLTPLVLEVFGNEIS
# Summary of the method: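 qHTS in agonist mode: compound titrations stimulate a VDR-driven β-lactamase reporter in HEK293T cells over 16 h at 37 °C. Response normalized to 50 nM 1α,25-dihydroxyvitamin D3 = 100%, DMSO = 0%; Hill fitting gives EC50 and maximal response.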
# [8] = qHTS for Inhibitors of ATXN expression: Validation of Cytotoxic Assay (AID 588349); also: potency is read from the fitted curve at half-maximal effect
# Summary of the method: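 HEK293 cells treated with titrated compound for 72 hr at 37 degrees C; viability read as intracellular ATP by CellTiter Glo luminescence.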
# [9] = qHTS for Inhibitors of ATXN expression: Validation (AID 588378); also: nearly all actives have a fitted effect of over 75% in size; also: potency is read from the fitted curve at half-maximal effect
# Summary of the method: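 Validation of ATXN2 expression inhibitors uses a cell-based luciferase fusion reporter in HEK293 cells, with 24 h compound exposure and paired viability (fluorescence) and reporter (luminescence) end-point reads.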
# [10] = target: Estrogen receptor (Homo sapiens) (UniProt P03372); test: qHTS assay for small molecule agonists of estrogen receptor alpha signaling (AID 588514; calls by dose curve; also: nearly all actives have a fitted effect of over 70% in size)
# Summary of the method: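 ER-alpha-UAS-bla GripTite HEK293 cells, 5000/well in 2% charcoal/dextran-stripped FBS medium, treated with compound titrations 18 h at 37 C. CCF4 beta-lactamase read by fluorescence after 2 h RT; normalised to 20 nM 17-beta-estradiol (100%) and DMSO (0%), Hill fit for EC50 and efficacy.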
# [11] = target: Bile acid receptor (Homo sapiens) (UniProt Q96RI1); test: qHTS assay for small molecule antagonists of farnesoid X receptor signaling (AID 588526; calls by dose curve)
# Chain of Bile acid receptor (Homo sapiens) (Q96RI1 whole entry, looked up): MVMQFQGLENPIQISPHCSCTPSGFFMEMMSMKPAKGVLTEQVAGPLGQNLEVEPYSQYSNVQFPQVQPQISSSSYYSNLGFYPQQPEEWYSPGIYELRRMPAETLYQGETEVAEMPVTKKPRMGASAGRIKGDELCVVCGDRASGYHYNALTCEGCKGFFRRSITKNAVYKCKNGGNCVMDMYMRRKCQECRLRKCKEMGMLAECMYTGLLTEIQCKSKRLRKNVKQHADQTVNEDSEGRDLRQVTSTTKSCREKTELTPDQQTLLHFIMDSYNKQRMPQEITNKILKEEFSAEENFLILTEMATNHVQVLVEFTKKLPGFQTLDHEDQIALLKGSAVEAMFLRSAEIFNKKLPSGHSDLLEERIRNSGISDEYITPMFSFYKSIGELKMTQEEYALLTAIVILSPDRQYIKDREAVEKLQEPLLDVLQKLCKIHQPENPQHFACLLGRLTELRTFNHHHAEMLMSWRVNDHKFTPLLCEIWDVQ
# Summary of the method: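 Antagonist mode: titrated compounds tested against chenodeoxycholic acid stimulation (normalized to 50 uM CDCA and DMSO) in GeneBLAzer HEK293T cells for 16 h. Beta-lactamase read by CCF4 fluorescence; IC50 from Hill fits.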
# [12] = target: Glucocorticoid receptor (Homo sapiens) (UniProt P04150); test: qHTS assay for small molecule antagonists of glucocorticoid receptor signaling (AID 588533; active = well fitted inhibition curve with a large enough effect in the signal ratio, with a control signal flat, not every such curve was filed as active; the % refers to the signal ratio)
# Summary of the method: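 Antagonist-mode qHTS: compound titrations added to GRE-bla HeLa cells, then dexamethasone 2 nM final; 18 h, 37 C. CCF4 FRET fluorescence normalized to dexamethasone and DMSO; IC50 from Hill fit.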
# [13] = target: Peroxisome proliferator-activated receptor gamma (Homo sapiens) (UniProt P37231); test: qHTS assay for small molecule agonists of peroxisome proliferator-activated receptor gamma signaling (AID 588536; active = well fitted curve in the direction sought with a large enough effect in the signal ratio, with a control signal flat, not every such curve was filed as active; the % refers to the signal ratio)
# Summary of the method: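 PPAR-gamma-UAS-bla HEK293 cells in medium with 1% charcoal/dextran-treated FBS were exposed to compounds for 16 h at 37 C. Beta-lactamase activity was read with CCF4 substrate (405 nm excitation, 460/530 nm emission).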
# [14] = target: Vitamin D3 receptor (Homo sapiens) (UniProt P11473); test: qHTS assay for small molecule antagonists of vitamin D receptor signaling (AID 588541; calls by dose curve;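 also: receptor activated by calcitriol during compound treatment; series mostly up to about 77 µM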)
# Summary of the method: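 VDR-UAS-bla HEK293T cells in 2% charcoal-stripped FBS were stimulated with 1-alpha,25-dihydroxyvitamin D3 (3 nM final) plus compound for 16 h at 37 C. The beta-lactamase CCF4 readout was normalized to 50 nM agonist and DMSO, and Hill fits gave IC50.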
# [15] = qHTS assay for small molecule agonists of retinoid X receptor alpha signaling (AID 588544; calls by dose curve); details: HEK293T RXRa-UAS-bla, beta-lactamase reporter, 18 h; 530 nm emission
# [16] = target: Retinoic acid receptor RXR-alpha (Homo sapiens) (UniProt P19793); test: as above
# Chain of Retinoic acid receptor RXR-alpha (Homo sapiens) (P19793 whole entry, looked up): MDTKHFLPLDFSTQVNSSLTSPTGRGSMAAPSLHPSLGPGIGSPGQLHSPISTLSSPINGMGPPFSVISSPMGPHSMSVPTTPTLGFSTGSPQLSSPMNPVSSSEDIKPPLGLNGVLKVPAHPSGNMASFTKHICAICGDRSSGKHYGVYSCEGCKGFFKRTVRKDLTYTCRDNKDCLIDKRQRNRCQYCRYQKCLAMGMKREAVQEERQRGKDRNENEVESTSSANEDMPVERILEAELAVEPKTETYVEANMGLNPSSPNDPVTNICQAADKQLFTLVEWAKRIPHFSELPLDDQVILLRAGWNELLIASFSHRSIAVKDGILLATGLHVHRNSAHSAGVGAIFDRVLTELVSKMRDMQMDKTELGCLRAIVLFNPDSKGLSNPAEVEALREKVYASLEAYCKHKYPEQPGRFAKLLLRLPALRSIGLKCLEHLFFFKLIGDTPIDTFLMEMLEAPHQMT
# [17] = qHTS assay for small molecule antagonists of peroxisome proliferator-activated receptor delta signaling (AID 588535; active = well fitted inhibition curve with a large enough effect in the signal ratio, with a control signal flat, not every such curve was filed as active; the % refers to the signal ratio;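 as to max response: cells co-treated with a PPAR-delta agonist as stimulator during compound exposure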); details: HEK293T PPARd-UAS-bla, beta-lactamase FRET ratio, 18 h; 460 nm channel
# Summary of the method: (§1)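 Antagonist-mode beta-lactamase reporter (GeneBLAzer PPAR-delta-UAS-bla) in HEK293T cells, 2% charcoal/dextran FBS, 4000 cells/well. Compound titrations, 18 h at 37 C; CCF4 ratio read, IC50 and efficacy from Hill fits.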
# [18] = target: Peroxisome proliferator-activated receptor delta (Homo sapiens) (UniProt Q03181); test: as above
# Summary of the method: as §1
smiles,measurement,setting,value
NCC(=O)CCC(=O)O,Potency,[1],inactive
CCCCN(CCCC)CC(O)c1cc(Cl)cc2c1-c1ccc(Cl)cc1/C2=C/c1ccc(Cl)cc1 (stereo unspecified),Potency,[1],inactive
Oc1cn2c(n1)Nc1ccc(Cl)c(Cl)c1C2,Potency,[1],inactive
CCC(=O)Nc1ccc(O)cc1,Potency,[1],inactive
COC(=O)C1=C(C)NC(C)=C(C(=O)OC)C1c1ccccc1[N+](=O)[O-],outcome,[2],inactive
same,outcome,[3],inactive
same,outcome,[4],inactive
same,outcome,[5],inactive
same,activation,[6],-7.74% (inactive)
same,outcome,[7],inactive
Cc1cc(N)c2ccccc2[n+]1CCCCCCCCCC[n+]1c(C)cc(N)c2ccccc21,outcome,[2],inactive
same,outcome,[3],inactive
same,Potency,[1],inactive
same,outcome,[4],inactive
CNC(=O)Oc1ccc2c(c1)[C@]1(C)CCN(C)[C@@H]1N2C,outcome,[2],inactive
same,outcome,[3],inactive
same,Potency,[8],inactive
same,Potency,[9],inactive
same,outcome,[5],inactive
same,outcome,[10],inactive
same,outcome,[11],inactive
same,activation,[6],-3.85% (inactive)
same,outcome,[12],inactive
same,outcome,[13],inactive
same,outcome,[14],inactive
same,outcome,[7],inactive
same,max response,[15],-13.6%
same,outcome,[16],inactive
NC(CSCC(=O)O)C(=O)O (stereo unspecified),Potency,[1],inactive
CN(C)CCN(Cc1ccccc1)c1ccccn1,Potency,[1],inactive
CCN(CC)CCCC(C)Nc1c2ccc(Cl)cc2nc2ccc(OC)cc12 (stereo unspecified),outcome,[2],inactive
same,Potency,[1],56.2 µM (active) and 79.4 µM (active)
O=C(O)c1ccccc1-c1ccc(C(F)(F)F)cc1,Potency,[1],inactive
Cc1ccc2nc(N)[nH]c(=O)c2c1Sc1ccncc1,Potency,[1],inactive
CSc1ccc2c(c1)C(N1CCN(C)CC1)Cc1ccccc1S2 (stereo unspecified),outcome,[2],inactive
same,outcome,[3],inactive
same,Potency,[8],31.6 µM (active)
same,Potency,[9],14.1 µM (active)
C[C@H]1O[C@@H](n2cc(F)c(=O)[nH]c2=O)[C@H](O)[C@@H]1O,Potency,[1],inactive
NC(=O)NNc1ccccc1,Potency,[1],inactive
OCC(O)CN1CCN(c2ccccc2)CC1 (stereo unspecified),Potency,[1],inactive
c1ccc2c(CC3=NCCN3)cccc2c1,Potency,[1],inactive
Cc1cccc(C)c1NC(=O)CN(CC(=O)O)CC(=O)O,Potency,[1],inactive
COc1ccc2[nH]c(S(=O)Cc3ncc(C)c(OC)c3C)nc2n1 (stereo unspecified),Potency,[1],inactive
CC(C)(C)C(=O)C(Oc1ccc(Cl)cc1)n1ccnc1 (stereo unspecified),Potency,[1],inactive
COc1ccc(S(=O)(=O)Nc2nnc(CC(C)C)s2)cc1,Potency,[1],inactive
COc1cc(C)c(Cc2cnc(N)nc2N)cc1OC,Potency,[1],inactive
CC(CN1c2ccccc2Sc2ccccc21)N(C)C (stereo unspecified),outcome,[2],inactive
same,outcome,[3],inactive
same,Potency,[1],inactive
same,Potency,[9],17.8 µM (active)
same,max response,[15],10.3%
same,outcome,[16],inactive
COc1ccc2c(c1)C(=O)N(CCc1ccc(S(=O)(=O)NC(=O)NC3CCCCC3)cc1)C(=O)C2(C)C,Potency,[1],inactive
CC(=O)Nc1ccc(/C=N/NC(N)=S)cc1,Potency,[1],inactive
CC(=O)CCC(=O)O,Potency,[1],inactive
CN(C)CCCN1c2ccccc2Sc2ccc(Cl)cc21,outcome,[2],inactive
same,outcome,[3],inactive
same,Potency,[1],inactive
same,outcome,[11],inactive
same,activation,[6],7.77% (inactive)
same,max response,[17],-54.6%
same,outcome,[18],inactive
same,outcome,[13],inactive
same,outcome,[14],inactive
same,outcome,[7],inactive
same,max response,[15],-6.01%
same,outcome,[16],inactive
CCOC(=O)[C@H](CCc1ccccc1)N[C@@H](C)C(=O)N1C(=O)N(C)C[C@H]1C(=O)O,Potency,[1],inactive
Cc1ncc(COP(=O)(O)O)c(C=O)c1O,Potency,[1],inactive
Cc1cc2nc3c(=O)[nH]c(=O)nc-3n(C[C@H](O)[C@H](O)[C@H](O)CO)c2cc1C,activation,[6],-14% (inactive)
